Results reported in PubChem BioAssay.
The source made the active and inactive calls.

Tests used:
[1] = small molecules captured by biotinylated probe aFSTL3 – biochemical, small-molecule microarray, fluorescence 635/667, stem cell growth factor project, primary screen (AID 1064); conditions: higher = more signal;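 note: measures binding of the biotinylated anti-FSTL3 antibody to printed compounds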
[2] = binders from COS7 lysate, DM2A8 probe, primary screen, torsin A project, cell lysate, small-molecule microarray, fluorescence 635/667 (AID 1065); conditions: higher = more signal, COS7 lysate expressing mutant human TOR1A
[3] = small molecules captured by biotinylated probe aFGF2 – biochemical, small-molecule microarray, fluorescence 635/667, stem cell growth factor project, primary screen (AID 1067); conditions: higher = more signal;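 note: measures binding of biotinylated aFGF2 protein to printed compounds on slides; z-score merges feature fluorescence and signal-to-noise across triplicate slides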
[4] = small molecules captured by biotinylated probe aFGF10 – biochemical, small-molecule microarray, fluorescence 635/667, stem cell growth factor project, primary screen (AID 1071); conditions: higher = more signal;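 note: score merges 667 nm spot intensity and signal to noise from triplicate slides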
[5] = biological target: Neurogenic locus notch homolog protein 2 (Homo sapiens) (UniProt Q04721); assay: small molecules binding Notch2 protein – biochemical, small-molecule microarray, 635 nm fluorescence, stem cell growth factors, primary screen (AID 1073); conditions: higher = more signal
[6] = biological target: Pro-neuregulin-1, membrane-bound isoform (Homo sapiens) (UniProt Q02297); assay: small molecules binding neuregulin-1 protein – biochemical, small-molecule microarray, fluorescence 635/667, psychiatric disease protein project, primary screen (AID 1075); conditions: NRG1 binding, 635 nm fluorescence, higher = more signal;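 note: score combines 667 nm spot fluorescence with signal to noise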
[7] = system: Neuregulin-1 EGF-like domain; assay: small molecules binding NRG1 EGF domain – biochemical, small-molecule microarray, 635 nm fluorescence, primary screen (AID 1081); conditions: higher = more signal;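 note: binding of the protein to compounds printed on small-molecule microarray slides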
[8] = FRG1 expression reporter modulators in myotubes – cell-based, C2C12 myotubes, firefly/Renilla luciferase, luminescence, FRG1 inhibition for FSHD, primary screen (AID 1084); conditions: FRG1 promoter luciferase, higher = more signal, called active from +8 up or from −8 down
[9] = small molecules captured by biotinylated probe aFST – biochemical, small-molecule microarray, fluorescence 635/667, stem cell growth factor project, primary screen (AID 1086); conditions: higher = more signal;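 note: score merges 667 nm fluorescence with signal-to-noise of each printed compound spot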
[10] = binders of probe aHhip on microarray, primary screen, stem cell growth factor project, biochemical, small-molecule microarray, fluorescence 635/667 (AID 1087); conditions: higher = more signal;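 note: score merges spot fluorescence at 667nm with spot signal to noise ratio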

Sequence of Neurogenic locus notch homolog protein 2 (Homo sapiens) (Q04721 whole entry, looked up, canonical isoform): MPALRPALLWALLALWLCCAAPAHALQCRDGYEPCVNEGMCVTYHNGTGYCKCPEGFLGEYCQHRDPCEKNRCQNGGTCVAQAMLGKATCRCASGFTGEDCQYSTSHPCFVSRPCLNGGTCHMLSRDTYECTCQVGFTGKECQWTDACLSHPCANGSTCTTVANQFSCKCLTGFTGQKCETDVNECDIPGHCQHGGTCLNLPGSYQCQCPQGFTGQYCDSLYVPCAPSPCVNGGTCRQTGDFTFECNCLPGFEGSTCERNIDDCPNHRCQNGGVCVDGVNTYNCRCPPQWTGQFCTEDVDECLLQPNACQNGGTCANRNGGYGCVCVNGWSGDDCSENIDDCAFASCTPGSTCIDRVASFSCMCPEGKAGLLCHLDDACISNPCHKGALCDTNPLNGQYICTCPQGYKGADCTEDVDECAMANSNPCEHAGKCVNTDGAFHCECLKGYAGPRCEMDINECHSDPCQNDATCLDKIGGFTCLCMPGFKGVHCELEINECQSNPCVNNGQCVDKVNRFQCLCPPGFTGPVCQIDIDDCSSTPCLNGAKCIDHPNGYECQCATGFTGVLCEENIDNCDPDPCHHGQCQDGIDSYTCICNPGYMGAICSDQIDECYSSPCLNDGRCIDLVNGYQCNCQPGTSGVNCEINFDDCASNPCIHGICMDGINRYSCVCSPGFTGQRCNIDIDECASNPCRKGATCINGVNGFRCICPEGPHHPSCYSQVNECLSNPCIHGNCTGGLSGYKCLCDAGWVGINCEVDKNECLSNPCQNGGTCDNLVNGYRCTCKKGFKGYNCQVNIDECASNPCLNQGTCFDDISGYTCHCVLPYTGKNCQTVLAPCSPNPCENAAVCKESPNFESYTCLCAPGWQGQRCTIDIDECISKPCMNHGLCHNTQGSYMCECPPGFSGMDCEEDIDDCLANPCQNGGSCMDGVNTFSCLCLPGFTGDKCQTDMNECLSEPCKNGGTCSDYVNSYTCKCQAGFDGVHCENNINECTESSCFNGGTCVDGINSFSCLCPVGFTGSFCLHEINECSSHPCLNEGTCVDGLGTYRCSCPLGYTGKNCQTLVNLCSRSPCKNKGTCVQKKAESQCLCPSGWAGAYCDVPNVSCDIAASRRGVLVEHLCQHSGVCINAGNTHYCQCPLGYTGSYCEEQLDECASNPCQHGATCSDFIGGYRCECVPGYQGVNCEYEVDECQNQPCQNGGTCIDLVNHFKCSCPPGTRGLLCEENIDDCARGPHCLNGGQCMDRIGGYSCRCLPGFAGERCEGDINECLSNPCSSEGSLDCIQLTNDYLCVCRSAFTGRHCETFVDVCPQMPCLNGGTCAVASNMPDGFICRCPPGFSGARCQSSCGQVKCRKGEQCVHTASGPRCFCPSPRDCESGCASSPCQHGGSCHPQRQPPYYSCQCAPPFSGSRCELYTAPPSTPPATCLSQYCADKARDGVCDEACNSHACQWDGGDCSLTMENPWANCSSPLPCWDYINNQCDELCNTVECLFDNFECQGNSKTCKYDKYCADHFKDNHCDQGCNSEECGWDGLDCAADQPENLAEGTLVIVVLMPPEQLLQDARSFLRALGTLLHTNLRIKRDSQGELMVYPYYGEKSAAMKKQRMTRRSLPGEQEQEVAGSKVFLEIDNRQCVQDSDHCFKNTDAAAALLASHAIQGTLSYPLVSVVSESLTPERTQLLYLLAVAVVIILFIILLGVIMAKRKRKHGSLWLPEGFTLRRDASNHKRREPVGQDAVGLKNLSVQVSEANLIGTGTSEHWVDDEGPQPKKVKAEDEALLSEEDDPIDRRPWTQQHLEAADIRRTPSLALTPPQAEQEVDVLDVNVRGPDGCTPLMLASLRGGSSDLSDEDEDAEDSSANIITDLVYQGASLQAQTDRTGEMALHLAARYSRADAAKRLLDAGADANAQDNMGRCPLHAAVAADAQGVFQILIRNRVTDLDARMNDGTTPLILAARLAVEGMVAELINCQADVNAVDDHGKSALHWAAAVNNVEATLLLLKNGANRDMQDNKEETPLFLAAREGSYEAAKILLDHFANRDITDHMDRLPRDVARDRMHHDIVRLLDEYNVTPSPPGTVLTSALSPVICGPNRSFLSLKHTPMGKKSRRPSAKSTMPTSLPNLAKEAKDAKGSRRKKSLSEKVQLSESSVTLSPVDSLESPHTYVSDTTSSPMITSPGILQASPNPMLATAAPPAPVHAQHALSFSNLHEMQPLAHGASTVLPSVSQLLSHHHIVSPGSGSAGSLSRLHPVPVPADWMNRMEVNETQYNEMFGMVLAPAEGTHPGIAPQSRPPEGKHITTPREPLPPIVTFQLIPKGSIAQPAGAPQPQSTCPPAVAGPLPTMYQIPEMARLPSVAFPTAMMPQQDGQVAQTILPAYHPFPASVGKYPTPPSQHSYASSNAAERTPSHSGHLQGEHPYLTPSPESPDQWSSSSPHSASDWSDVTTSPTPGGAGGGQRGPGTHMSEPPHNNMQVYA
Sequence of Pro-neuregulin-1, membrane-bound isoform (Homo sapiens) (Q02297 whole entry, looked up, the tested form may be a part, canonical isoform): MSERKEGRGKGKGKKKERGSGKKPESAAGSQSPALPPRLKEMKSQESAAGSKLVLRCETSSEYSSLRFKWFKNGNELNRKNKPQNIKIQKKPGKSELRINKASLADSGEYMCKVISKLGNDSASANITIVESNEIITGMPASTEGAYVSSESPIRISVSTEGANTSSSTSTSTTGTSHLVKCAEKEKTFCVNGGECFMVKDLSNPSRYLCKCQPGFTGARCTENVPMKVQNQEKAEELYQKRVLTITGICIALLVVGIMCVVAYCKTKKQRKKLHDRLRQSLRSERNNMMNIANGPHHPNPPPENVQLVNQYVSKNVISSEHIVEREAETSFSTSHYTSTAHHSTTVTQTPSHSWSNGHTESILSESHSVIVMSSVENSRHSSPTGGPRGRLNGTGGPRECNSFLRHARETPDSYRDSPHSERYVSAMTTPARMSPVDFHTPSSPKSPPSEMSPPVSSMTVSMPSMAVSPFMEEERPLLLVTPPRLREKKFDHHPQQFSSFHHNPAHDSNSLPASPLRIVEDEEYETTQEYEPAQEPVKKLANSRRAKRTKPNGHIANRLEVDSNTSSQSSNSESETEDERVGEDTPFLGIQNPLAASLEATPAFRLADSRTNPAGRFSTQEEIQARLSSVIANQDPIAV

Structure (SMILES)	composite z-score [1]	composite z-score [2]	composite z-score [3]	composite z-score [4]	composite z-score [5]	composite z-score [6]	composite z-score [7]	z-score [8]	composite z-score [9]	composite z-score [10]
CCOC(=O)c1cn(C[C@H](Cc2ccccc2)NC(=O)N[C@H](CO)CCc2oc(C(C)=O)c(C(=O)OC)c2C(=O)OC)nn1	-0.562	-0.0438	-0.101	1.09	1.47	0.553	1.39	0.872 (inactive)	0.863	-0.0383
CN(C)CCCC[C@@H]1NC(=O)[C@@H]2C[C@H](C(=O)NCCCCCCNC(=O)CS)[C@H](c3ccc(O)cc3)N2C1=O	-0.195	0.991	-0.0959	0.204	0.262	0.133	0.975	0.133 (inactive)	-0.114	-0.0645
O=C(NCc1ccccc1)[C@@H]1c2ccccc2C(=O)N(Cc2ccc(OC(F)(F)F)cc2)[C@H]1c1ccc(CO)cc1	0.85	0.0787	-0.0784	-0.225	-0.674	1.19	0.921	-1.37 (inactive)	0.0209	0.321
COc1ccc([Si](C)(C)[C@@H]2[C@@H](CC(=O)N3CCC[C@H]3CO)O[C@]3(C(=O)N(Cc4cccc(N5CCCCC5=O)c4)c4ccccc43)[C@H]2C)cc1	-0.398	0.887	-0.116	0.411	0.0236	1.07	1.07	-0.0792 (inactive)	-0.015	-0.0296
COc1cc(CO)cc(I)c1O[C@H]1C=C(C(=O)NCCO)C[C@@H](NC2CCCCCC2)[C@@H]1O	-0.606	0.174	-0.0114	0.998	0.618	-0.0274	0.716	0.999 (inactive)	-0.0564	-0.0994
CC(C)=C1C(=O)C(c2ccccc2)=C2CN3C(=O)N(CCc4ccccc4)C(=O)[C@]3(C)[C@H]21	0.532	-0.0272	0.15	0.265	1.26	1.81	1.07	0.863 (inactive)	0.64	-0.0346
C=C(CCCC)/C(=C/C[C@H](OC(C)=O)c1cccc(OCCO)c1)c1cnc2ccccc2c1	0.243	-0.194	-0.116	0.0835	0.16	-0.0759	0.244	-0.45 (inactive)	-0.381	-0.0994
COC(=O)[C@H](Cc1ccc(O)cc1)N[C@@H](/C=C/C1CC1)[C@H](O)Cc1ccccc1	-0.262	0.396	-0.187	0.154	0.023	-0.721	-0.776	-0.269 (inactive)	-0.437	-0.0994
C=CCOC(=O)[C@@H]1[C@H]2C(=O)O[C@H](c3ccccc3)[C@H](c3ccccc3)N2[C@H](c2ccc(OCCOC(=O)[C@H]3C[C@H]4C(=O)N[C@@H](CCCCN(C)C)C(=O)N4[C@H]3c3ccc(O)cc3)cc2)[C@@]12C(=O)Nc1ccc(I)cc12	-0.139	1.43	-0.0583	0.454	-0.0871	0.655	1.33	0.921 (inactive)	0.166	0.0373
Cc1ccc(S[C@]2(C(=O)NCCCN(C)C)CC(=O)N(C3Cc4ccccc4C3)[C@@H]2c2ccc(CO)cc2I)cc1	0.533	-0.602	-0.0281	-0.25	0.0374	1.88	0.522	-0.967 (inactive)	0.404	-0.0373
CCCNC(=O)[C@@]1(c2ccc([N+](=O)[O-])cc2)CC(=O)N(C(C)C)[C@@H]1c1ccc(CO)cc1	0.829	-0.22	-0.111	-0.904	-1.73	0.0532	0.843	-0.558 (inactive)	-1.14	-0.0618
N#Cc1ccc(-c2cccc(=O)o2)cc1	-0.5	0.316	-0.103	0.248	0.601	0.114	0.678	0.563 (inactive)	0.445	-0.166
CC(C)=CCCC(C)=CC(O)C1C=CC2C(=O)NC(=O)C2N1Nc1ccc(Cl)cc1Cl (stereo not given)	0.235	0.401	0.234	0.214	0.933	1.86	0.915	1.89 (inactive)	0.901	0.0373
CCCCC(=C=CC[C@H](O)c1ccc(CO)o1)CCO	-0.388	1.03	-0.109	0.0582	0.165	1.75	1.2	0.0699 (inactive)	0.0508	0.0373
COc1ccc(C(=O)Nc2cccc(CN3C(=O)[C@@]4(O[C@@H](CC(=O)N5CCC[C@H]5CO)[C@H]([Si](C)(C)c5ccc(OC)cc5)[C@H]4C)c4ccccc43)c2)cc1	-0.226	0.484	-0.0625	0.0314	0.518	1.39	1.13	-3.85 (inactive)	-0.0084	-0.261
CCCC=C(CCC)[C@@H](NC(=O)OCC(C)C)c1ccc(C(=O)OC)cc1	-0.443	0.477	-0.0596	0.161	0.638	0.224	0.362	-0.705 (inactive)	0.107	2.35
CCOc1cc(C(O)C2C=CC3C(=O)N(c4ccccc4)C(=O)C3N2Nc2ccccc2F)ccc1O (stereo not given)	2.51	0.112	0.252	0.334	0.935	2.06	1.37	0.118 (inactive)	1.51	0.02
COc1ccc(NN2C(C(O)c3ccc(I)cc3)C=CC3C(=O)N(C4CCCCC4)C(=O)C32)cc1 (stereo not given)	0.0109	0.813	-0.0024	0.896	1.39	1.02	1.04	-0.21 (inactive)	1.61	0.245
O=C1C2C=CC(C(O)c3cccs3)N(Nc3ccc([N+](=O)[O-])cc3)C2C(=O)N1c1ccccc1 (stereo not given)	0.102	-0.0628	0.0543	0.362	1.19	1.67	1.23	1.05 (inactive)	0.611	0.154
Cc1ccc(C(C)CC(O)C2C=CC3C(=O)N(C)C(=O)C3N2Nc2ccccc2)o1 (stereo not given)	-0.138	0.0897	0.0876	0.75	1.44	0.812	1.09	0.651 (inactive)	1.44	-0.0994
CCOC(=O)C1=CCC(c2cc3ccccc3[nH]2)N(CCN2CC(C(=O)OCC)=CCC2c2cc3ccccc3[nH]2)C1 (stereo not given)	-0.0107	-0.75	-0.0216	0.433	1.06	1.82	1.32	2.57 (inactive)	0.74	-0.361
COCCOC(=O)N1C(=O)[C@@]2(c3cc(C#CC4(O)CCCCCC4)ccc31)[C@H](c1ccc(O)cc1)N1[C@H](c3ccccc3)[C@H](c3ccccc3)OC(=O)[C@H]1[C@@H]2C(=O)N1CCCCCCC1	2.85	0.567	0.0059	0.83	0.547	0.903	1.15	-0.0559 (inactive)	2.06	1.39
C=CCNC(=O)[C@H]1[C@@H]2C(=O)O[C@@H](c3ccccc3)[C@@H](c3ccccc3)N2[C@@H](c2ccc(OCCO)cc2)[C@]12C(=O)Nc1ccc(C#CC3(O)CCCCCC3)cc12	0.604	0.648	-0.0065	1.1	1.54	1.43	1.1	-0.486 (inactive)	0.229	0.306
C=CC[C@@]1(C(=O)OC)N=C(c2ccc(OCCCO)cc2)O[C@@H]1c1ccccc1N=[N+]=[N-]	0.172	-0.0701	0.0555	0.256	1.47	1.49	1.44	1.54 (inactive)	0.587	0.154
CC(C)[Si](C#CCCc1ccccc1)(O[C@H](c1ccccc1)c1cn(Cc2ccccc2)nn1)C(C)C	-0.454	-0.137	-0.116	0.529	0.186	0.215	1.12	0.0497 (inactive)	0.584	0.0401
COc1ccc([Si](C)(C)[C@@H]2[C@@H](CC(=O)N3Cc4ccccc4C[C@H]3CO)O[C@]3(C(=O)N(Cc4cccc(N5CCOC5=O)c4)c4ccccc43)[C@H]2C)cc1	-0.38	0.671	-0.0264	0.147	0.331	0.309	0.876	-1.64 (inactive)	0.0495	-0.0618
